High-throughput results as filed in PubChem.
Hits are enriched below; roughly 2.5% of the tested compounds scored in any of these assays.
FH mod – Identification of activators of human fumarate hydratase by quantitative high-throughput screening | FH coupled MDH/diaphorase resazurin fluorescence, 15 min | Potency, µM (doses to about 79.9 µM), inactives show at the highest dose activity change, negative = inhibition, usual class: inhibitors | 0.22% of 54,000 active | AID 1347055, 2019; note: potency is the fitted concentration of half-maximal effect; % is set by controls: 0 for no effect and ±100 for the full control effect; the screen sought activators but most active calls are inhibition curves; nearly all actives have a fitted effect of over 45% in size
HTT prom inh – inhibitors of huntingtin promoter activity; Potency, µM (highest dose often 57.5 µM), inactives show at the highest dose activity change, negative = inhibition, most hits filed as inhibitors; 0.93% of 48,000 active; HEK293 HTT promoter firefly luciferase reporter, 24 h; note: potency is the fitted concentration of half-maximal effect; nearly all actives have a fitted effect of over 50% in size
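HEK293 cells carrying firefly luciferase reporters were seeded at 2,500 per well in Opti-MEM and cultured for 24 h. They were then treated with compounds at up to 57.5 uM final for 24 h at 37 degrees C before Dual-Glo luminescence readout.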
GALK inh – GALK (human) enzyme inhibition. P51570. recombinant GALK, Kinase-Glo ATP luminescence, 1 h. Potency, µM (doses to about 57.5 µM), inactives show at the highest dose activity, negative = inhibition, actives largely listed as inhibitors. 44,000 tested, under 10 active;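 note: plate controls were full GALK reaction for no effect and reaction lacking GALK for full effect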
Target sequence (P51570 whole entry, looked up): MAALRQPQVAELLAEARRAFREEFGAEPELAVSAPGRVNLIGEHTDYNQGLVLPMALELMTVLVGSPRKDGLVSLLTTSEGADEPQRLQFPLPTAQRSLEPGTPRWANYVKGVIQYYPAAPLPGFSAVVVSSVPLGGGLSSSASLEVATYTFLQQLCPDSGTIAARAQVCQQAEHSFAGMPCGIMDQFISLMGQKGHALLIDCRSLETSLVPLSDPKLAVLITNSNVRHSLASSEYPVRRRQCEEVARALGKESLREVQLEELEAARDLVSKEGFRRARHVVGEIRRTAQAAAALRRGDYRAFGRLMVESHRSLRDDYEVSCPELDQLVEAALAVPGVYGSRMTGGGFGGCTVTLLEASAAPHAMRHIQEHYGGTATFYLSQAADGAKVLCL
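Compounds were pinned into ATP buffer, then GALK-galactose mix was added (final 5 nM enzyme, 35 uM ATP, 100 uM galactose, pH 8.0). After 1 h at room temperature, Kinase-Glo Plus was added and luminescence read.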
NTMT1 inhibitor – inhibitors of human N-terminal methyltransferase NTMT1; Q9BV86; NTMT1 MTase-Glo SAH luminescence, purified enzyme; Potency, µM (highest dose often 114 µM), without a hit: at the highest dose activity change, negative = inhibition, hits mostly inhibitors; 2.5% of 59,000 active;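 note: potency is the fitted concentration of half-maximal effect; plate controls were DMSO vehicle for no effect and no enzyme for full effect; nearly all actives have a fitted effect of over 65% in size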
Target sequence (Q9BV86 whole entry, looked up): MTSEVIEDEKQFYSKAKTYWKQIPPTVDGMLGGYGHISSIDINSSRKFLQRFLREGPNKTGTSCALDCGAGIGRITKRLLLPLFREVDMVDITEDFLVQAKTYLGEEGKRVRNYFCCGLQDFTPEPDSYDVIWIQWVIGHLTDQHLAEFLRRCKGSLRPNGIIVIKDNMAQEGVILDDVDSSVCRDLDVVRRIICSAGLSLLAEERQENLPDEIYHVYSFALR
HTT-AS act – activates huntingtin-antisense promoter activity; HEK293 HTT-AS promoter firefly luciferase reporter, 24 h; response scale: percent change from vehicle, -100% = no light; Potency, µM (top dose mostly 57.5 µM), for inactives: at the highest dose activity change, positive = activation, actives largely listed as activators; 0.24% of 48,000 active; AID 1508624; note: potency is the fitted concentration of half-maximal effect; nearly all actives have a fitted effect of over 55% in size
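HEK293 cells carrying firefly luciferase reporters were seeded at 2,500 per well in Opti-MEM and cultured for 24 h. They were then treated with compounds at up to 57.5 uM final for 24 h at 37 degrees C before Dual-Glo luminescence readout.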
* marks the source's active call; other numbers are inactive results; ! = not active in a repeat; [ ] = dose if it differs, or a comment. Calls come from the whole dose curve; as a rule, active = well fitted curve in the direction sought with a large enough effect; inconclusive = small, poorly fitted or top-dose-only effect, or another doubt; inactive = no such curve, though single readings can be large; an effect the other way counts as inactive or inconclusive.

Results for O=C(NCCN1CCCC1)[C@H](Cc1ccc(OS(=O)(=O)c2cccc3cnccc23)cc1)NS(=O)(=O)c1cccc2cnccc12 ?
NTMT1 inhibitor: -16%

Results for Cc1ccc(C)c(NS(=O)(=O)c2ccc3c4c(cccc24)C(=O)N3)c1 ?
FH mod: inconclusive; HTT prom inh: inconclusive; GALK inh: 0%; NTMT1 inhibitor: 45µM*; HTT-AS act: -65%

What do the screens show for `O=C(CSc1nnc(-c2ccc([N+](=O)[O-])cc2)o1)Nc1ccccc1`?
FH mod: -1%; HTT prom inh: 67%; GALK inh: -3%; NTMT1 inhibitor: 8%; HTT-AS act: 1.8µM*

What do the screens show for `Cc1ccc(-c2cc(C(=O)NCc3ccc(S(C)(=O)=O)cc3)c3ccccc3n2)cc1C`?
NTMT1 inhibitor: 50µM*

How did Cc1c(C(=O)N(C)CC2CCCO2)[nH]c2c1C(=O)CC(c1ccco1)C2 (stereo unspecified) do in these assays?
NTMT1 inhibitor: -14%

Results for COc1ccc(C(=O)NCC(c2cccnc2)N2CCN(c3ccccc3)CC2)cc1 (stereo unspecified) ?
FH mod: 0%; HTT prom inh: inconclusive; GALK inh: 2%; NTMT1 inhibitor: -3%; HTT-AS act: -24%

Results for Nc1ccc(C(=O)O)cc1 ?
FH mod: -4%[53.3 µM]; HTT prom inh: 12%; NTMT1 inhibitor: 1%[57.5 µM]; HTT-AS act: 3%

How did CCc1ccc(N(CC(C)C)S(=O)(=O)c2ccc(OCC3CCOCC3)c(CO)c2)cc1 do in these assays?
NTMT1 inhibitor: -2%

What do the screens show for `Cn1nnnc1SCCCNCc1ccccc1OCc1ccccc1Cl`?
FH mod: 2%; HTT prom inh: 14µM*; GALK inh: -4%; NTMT1 inhibitor: inconclusive; HTT-AS act: -50%

What do the screens show for `C=CC(=O)Nc1cc(Nc2nccc(-c3cn(C)c4ccccc34)n2)c(OC)cc1N(C)CCN(C)C`?
FH mod: 0%; NTMT1 inhibitor: 25µM*

Results for C=CC(=O)N1CCC(Oc2cc3c(Nc4ccc(Cl)c(Cl)c4F)ncnc3cc2OC)CC1 ?
FH mod: -19%; NTMT1 inhibitor: inconclusive

Results for CCCCc1ccc(NC(=O)c2ccc3c(c2)CCN3S(=O)(=O)CC)cc1 ?
FH mod: 2%; HTT prom inh: 22µM*; GALK inh: 2%; NTMT1 inhibitor: -17%; HTT-AS act: -47%

What do the screens show for `CCCNC(=O)c1cc2n(n1)CCCN(Cc1ccc(C)cc1)C2=O`?
FH mod: -16%; HTT prom inh: -21%; GALK inh: 1%; NTMT1 inhibitor: 6%; HTT-AS act: 0%

Results for CONC(=O)c1ccccc1Nc1cc(Nc2cc(C)nn2C(C)C)ncc1Cl ?
NTMT1 inhibitor: -8%

What do the screens show for `Oc1cccc(-c2nc(N3CCOCC3)c3sccc3n2)c1`?
FH mod: 1%; NTMT1 inhibitor: 40µM*

How did O=C(Nc1ccc(-c2nc3ccccc3[nH]2)cc1)Nc1ccc2c(c1)CCCO2 do in these assays?
NTMT1 inhibitor: 12%

How did O=C(Nc1ccccc1Br)N[C@@H]1CCN(c2ccc(C(F)(F)F)cn2)C1 do in these assays?
FH mod: -17%[53.3 µM]; HTT prom inh: -4%; NTMT1 inhibitor: 1%; HTT-AS act: -8%

Results for C[N+]1(CC2COC(c3ccccc3)(C3CCCCC3)O2)CCCCC1 (stereo unspecified) ?
FH mod: -1%[53.3 µM]; HTT prom inh: 4%; NTMT1 inhibitor: 16µM*; HTT-AS act: 1%

How did COc1cc(C2CC(=O)N(Cc3cccc(F)c3)c3ccccc3S2)cc(OC)c1OC (stereo unspecified) do in these assays?
FH mod: -16%; HTT prom inh: 20µM*; GALK inh: 1%; NTMT1 inhibitor: 8%; HTT-AS act: -69%

Results for COC(=O)c1ccc(NC(=O)CN(CCc2ccccc2)S(=O)(=O)c2ccc(OC)cc2)cc1 ?
FH mod: -9%; HTT prom inh: inconclusive; GALK inh: 1%; NTMT1 inhibitor: inconclusive; HTT-AS act: -48%

Results for COC(=O)[C@]1(C)CCC[C@@]2(C)[C@@H]3CC[C@@H]4C[C@@]3(CC[C@@H]21)C[C@H]4C(=O)O ?
FH mod: 7%[53.3 µM]; NTMT1 inhibitor: 7%[29.8 µM]

Results for CN(C)[S+](=O)([O-])c1ccc(-c2cncc(NC(=O)c3cccs3)c2)cc1 ?
NTMT1 inhibitor: -3%

How did CCN(CCCNC(=O)c1cc2c(=O)[nH]c3ccc(C)cc3c2s1)Cc1ccccc1 do in these assays?
FH mod: inconclusive; HTT prom inh: -21%; GALK inh: 7%; NTMT1 inhibitor: 50µM*; HTT-AS act: -26%

What do the screens show for `CC(C)c1ccc2oc3nc(N)c(C(=O)O)cc3c(=O)c2c1`?
FH mod: -10%[53.3 µM]; HTT prom inh: 28%; NTMT1 inhibitor: 32µM*; HTT-AS act: inconclusive

What do the screens show for `Cc1cc(C)cc(Nc2cc(-c3ccccc3)nc(C)n2)c1`?
FH mod: inconclusive; HTT prom inh: inconclusive; GALK inh: -1%; NTMT1 inhibitor: -1%; HTT-AS act: -26%

How did Cc1ccc(S(=O)(=O)NCC(Nc2cccc(Cl)c2)c2ccccc2)cc1 (stereo unspecified) do in these assays?
FH mod: inconclusive; HTT prom inh: 25µM*; GALK inh: -1%; NTMT1 inhibitor: 15%; HTT-AS act: -56%

What do the screens show for `Cc1ccc(-n2ncc(C(=O)N3CCN(c4cccc(C)c4C)CC3)c2C2CCNCC2)c(C)c1`?
FH mod: -6%; HTT prom inh: -5%; GALK inh: -2%; NTMT1 inhibitor: 79µM*; HTT-AS act: -10%

Results for COc1ccc(NC(=O)c2noc3c2CSc2ccccc2-3)cc1Cl ?
FH mod: -2%; HTT prom inh: 3%; GALK inh: -10%; NTMT1 inhibitor: 4%; HTT-AS act: 7%

How did COc1ccc(N2CCN(C(=O)Nc3cccc(C(F)(F)F)c3)CC2)cc1 do in these assays?
FH mod: -9%; HTT prom inh: inconclusive; GALK inh: 6%; NTMT1 inhibitor: inconclusive; HTT-AS act: -22%

How did COc1ccc(C2C=C(c3ccc(Cl)cc3)Nc3nc(-c4ccc(Cl)cc4)nn32)cc1 (stereo unspecified) do in these assays?
FH mod: -5%; HTT prom inh: 25µM*; GALK inh: 0%; NTMT1 inhibitor: 25%; HTT-AS act: -92%

What do the screens show for `O=C(Nc1nnc(-c2ccco2)o1)c1ccncc1`?
NTMT1 inhibitor: 10%

Results for COc1ccc(N2C(=O)N(c3c(C)cccc3Cl)Cc3cnc(Nc4ccc(C5CCN(C)CC5)cc4OC)nc32)nc1 ?
NTMT1 inhibitor: -2%
